Calls of active or inactive are those of the source.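 How the source made its calls: active means compounds whose dose series gives a full or clear partial fitted curve of increased nuclear translocation; inconclusive means weak partial curve or effect only at the top dose; inactive means no dose-dependent translocation response.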
These compounds were tested against Glucocorticoid receptor (Homo sapiens) (UniProt P04150) (assay: GR-GFP Redistribution (AID 450)). Settings: U2OS GR-GFP nuclear translocation, laser cytometry, 2 h.
Sequence of Glucocorticoid receptor (Homo sapiens) (P04150 whole entry, looked up): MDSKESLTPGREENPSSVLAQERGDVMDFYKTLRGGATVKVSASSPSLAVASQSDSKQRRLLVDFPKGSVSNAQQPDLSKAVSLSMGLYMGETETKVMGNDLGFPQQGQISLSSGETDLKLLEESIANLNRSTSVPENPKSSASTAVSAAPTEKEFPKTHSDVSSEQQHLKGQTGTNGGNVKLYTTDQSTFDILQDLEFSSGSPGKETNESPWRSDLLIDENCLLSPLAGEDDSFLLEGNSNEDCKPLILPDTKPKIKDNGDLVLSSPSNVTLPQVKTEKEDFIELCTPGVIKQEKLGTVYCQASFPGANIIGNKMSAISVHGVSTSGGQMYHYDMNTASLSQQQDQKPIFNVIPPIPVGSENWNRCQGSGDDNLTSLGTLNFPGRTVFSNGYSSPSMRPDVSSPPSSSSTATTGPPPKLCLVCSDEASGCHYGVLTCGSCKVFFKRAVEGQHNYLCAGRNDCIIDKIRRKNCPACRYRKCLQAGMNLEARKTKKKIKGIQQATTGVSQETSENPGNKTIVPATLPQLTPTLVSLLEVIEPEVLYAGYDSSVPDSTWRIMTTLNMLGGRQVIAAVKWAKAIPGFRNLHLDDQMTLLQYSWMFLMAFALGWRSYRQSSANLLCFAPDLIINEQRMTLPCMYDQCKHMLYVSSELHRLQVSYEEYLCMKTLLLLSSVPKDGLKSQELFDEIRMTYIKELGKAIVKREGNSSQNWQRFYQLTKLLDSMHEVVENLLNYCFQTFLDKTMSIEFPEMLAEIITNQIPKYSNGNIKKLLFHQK
Text: NIH Molecular Libraries Screening Centers Network [MLSCN]
NIH Chemical Genomics Center [NCGC]
The glucocorticoid receptor (GR) Redistribution assay (BioImage) enables the visualization of GR cytoplasmic to nuclear translocation by the use of a GR-GFP fusion. GR is normally cytosolic, however ligands such as dexamethasone, cause nuclear translocation where the protein binds to response elements and interacts with various co-factors to modulate transcription. Because both functional agonists and antagonists can induce nuclear translocation, this assay can detect ligands regardless of their effects on gene expression. GR-GFP expressing U20S cells were used here. Dexamethasone was the positive control for translocation and data normalization. Detection of nuclear translocation was performed in 1536-well plates using the Acumen laser scanning plate cytometer (TTP LabTech). Validation of this assay and a detailed protocol have been described.
NCGC Assay Protocol Summary:
GR-GFP U2OS cells were maintained in DMEM with Glutamax and high glucose, 1% v/v penicillin-streptomycin, and 0.5 mg/mL Geneticin. For cell culture, 10% […] fetal bovine serum (FBS) was used (Invitrogen #26140-079). For cell plating 10% dextran, charcoal-stripped FBS (Hyclone SH30068.03) was used. U2OS cells were trypsin treated, suspended in medium, and passed through a 40 um basket filter. The cells were seeded at 600 cells/5 uL/well into clear-bottom black sided 1536-well plates and incubated for approximately 20 hrs, 37degC, 5%, CO2 in a tissue culture incubator. Twenty-three nL of compound was delivered by pin tool and the plates were incubated as above for 2 hrs. The compounds were tested as a 7-point titration ranging from 46 uM to 0.6 nM. The cells were fixed using the Kalypsys Washer/Dispenser station. The fixing protocol involved aspiration of the cell media, addition of 6 uL/well of PBS, aspiration of PBS, addition of 5uL/well of 100% methanol, aspiration of methanol, and addition of 3 uL/well PBS with 1.5 uM propidium iodide (PI). The plates were read by the Acumen Explorer using a 1 x 8 um scan of the whole well area. PI fluorescence triggered the collection of PI and GFP signals. A nuclei population was defined by a 10 to 100 um width and depth filter that eliminated small and large fluorescent particles. Two subpopulations of nuclei were then defined by peak intensity of GFP fluorescence to obtain translocated and untranslocated objects. The number of translocated objects was used for data normalization.
Keywords: NIH Roadmap, MLSCN, MLI, MLSMR, sOGT, qHTS, NCGC
Potency means the concentration at half of the fitted maximal effect.

SMILES | Potency
Nc1ncnc2nn([C@H]3O[C@@H](CO)[C@@H](O)[C@H]3O)nc12 | > 46 µM (inactive)
Cc1[nH]c2ccccc2c1-c1cc(-c2cc(-c3c(C)[nH]c4ccccc34)on2)no1 | > 46 µM (inactive)
CN(C)CCCNc1cc(O)c2c(c1O)C(=O)c1ccccc1C2=O | > 46 µM (inactive)
O=C(O)c1ccc(C(=O)c2ccccc2C(=O)O)cc1C(=O)O | > 46 µM (inactive)
CC(C)C1=C[C@@]23CC[C@@H]4[C@](C)(CCC[C@@]4(C)C(=O)O)[C@@H]2C[C@@H]1[C@@H](C(=O)O)[C@@H]3C(=O)O | > 46 µM (inactive)
Cc1cccc(C)c1OC[C@@H](N)C(C)C | > 46 µM (inactive)
COc1ccc(-c2nc3cnc(N4CCNCC4)nc3n(Cc3cccc(OC)c3)c2=O)cc1 | > 9.22 µM (inactive)
Cc1cc2c(SCc3ccccc3Cl)nc(N)nc2nc1C | > 46 µM (inactive)
O=S(=O)(c1cccc(C(F)(F)F)c1)N1c2ccccc2-n2cccc2[C@H]1c1cccnc1 | > 46 µM (inactive)
CN(C)S(=O)(=O)c1nc(Cl)c2[nH]cnc2n1 | > 46 µM (inactive)
O=c1c(-c2ccccc2)nc2cnc(Oc3ccccc3)nc2n1C1CC1 | > 9.22 µM (inactive)
N#C[C@H](c1ccccc1)N1CCCN([C@@H](C#N)c2ccccc2)C1c1ccccc1O (stereo not given in full) | > 46 µM (inactive)
Nc1nc(-c2cc(-c3cccc4ccccc34)nc(N)n2)cc(-c2cccc3ccccc23)n1 | > 46 µM (inactive)
CN(C)Cc1nsc(N(C)C)n1 | > 46 µM (inactive)
N[C@@H](Cc1ccnnc1)C(=O)O | > 46 µM (inactive)
NC(=O)CS(=O)C[C@H](N)C(=O)O (stereo not given in full) | > 46 µM (inactive)
Cc1cc2nc([C@H](C)C(=O)c3ccc(Cl)cc3)c(=O)[nH]c2cc1C | > 46 µM (inactive)
CO[C@@H](NC(N)=O)C(=O)O | > 46 µM (inactive)
NC(=O)SCC(=O)Nc1ccc2ncccc2c1 | > 46 µM (inactive)
NC(=O)C[C@H](N)C(N)=O | > 46 µM (inactive)

SMILES | Potency
CC(C)(SCc1ccccc1)[C@H](N)C(=O)O | > 46 µM (inactive)
S=C(CSc1ccccc1)Nc1cccc2ccccc12 | > 46 µM (inactive)
O=c1cc(N=Nc2ccc(O)cc2)[nH]c(=O)[nH]1 | > 46 µM (inactive)
NCCNC[C@H](O)CO | > 46 µM (inactive)
COc1cc2nc(N(C)CCCNC(=O)[C@@H]3CCCO3)nc(N)c2cc1OC | > 20.6 µM (inactive)
CC(C)(C)c1cc2c(O)c(c1)Cc1cc(C(C)(C)C)cc(c1O)Cc1cc(C(C)(C)C)cc(c1O)Cc1cc(C(C)(C)C)cc(c1O)Cc1cc(C(C)(C)C)cc(c1O)Cc1cc(C(C)(C)C)cc(c1O)Cc1cc(C(C)(C)C)cc(c1O)Cc1cc(C(C)(C)C)cc(c1O)C2 | > 46 µM (inactive)
CC(C)(C)n1nc(C2CC2)cc1NC(=O)Nc1ccc(Cl)cc1 | > 46 µM (inactive)
O=C(O)[C@@H]1[C@@H](C(=O)Nc2ncccn2)[C@@H]2C=C[C@@H]1O2 | > 46 µM (inactive)
COc1ccc(-c2nc(N)c3ncn([C@H]4O[C@@H](CO)[C@@H](O)[C@@H]4O)c3n2)cc1 | > 46 µM (inactive)
CC(=O)Nc1ccc(S(=O)(=O)N=S(C)C)cc1 | > 46 µM (inactive)
c1ccc(SCCc2ccncc2)cc1 | > 46 µM (inactive)
Nc1ncnc2c1nc(Br)n2[C@@H]1O[C@H]2COP(=O)(O)O[C@@H]2[C@H]1O | 2.43 µM (active)
O=C(O)c1ccc(S(=O)(=O)N=Nc2c(O)[nH]c3ccccc23)cc1 | > 46 µM (inactive)
O=C(O)CSc1ccc([N+](=O)[O-])cc1[N+](=O)[O-] | > 46 µM (inactive)
Nc1nc(SCc2ccccc2[N+](=O)[O-])c2[nH]cnc2n1 | > 46 µM (inactive)
O=C(O)CC[C@@]1(c2ccccc2)NC(=O)NC1=O | > 46 µM (inactive)
Nc1nc(-c2ccccc2)c(-c2ccccc2)c(-c2nc(N)nc(-c3ccccc3)c2-c2ccccc2)n1 | > 46 µM (inactive)
O=C1CN2CCN(CC2)CC(=O)Nc2ccc(cc2)S(=O)(=O)c2ccc(cc2)NC(=O)CN2CCN(CC2)CC(=O)Nc2ccc(cc2)S(=O)(=O)c2ccc(cc2)N1 | > 46 µM (inactive)
NC(=O)c1ncn([C@@H]2O[C@@H](CO)[C@@H](O)[C@H]2O)c1O | > 46 µM (inactive)
Cc1cc(Cc2c(C)c(C)c(Cc3cc(C)cc(C(C)(C)C)c3O)c(C)c2C)c(O)c(C(C)(C)C)c1 | > 46 µM (inactive)

From PubChem BioAssay (NCATS)
